Bioassay records deposited in PubChem by National Center for Advancing Translational Sciences (NCATS).
Shown are actives, neighbours in structure and some others; about 2.4% of the full set was active somewhere.
Nrf2 block = inhibitors of Nrf2 signaling; A549 ARE-Fluc reporter, luciferase luminescence, 18-24 h; Potency, µM (doses to about 46 µM), for inactives: at the top dose activity change, negative = inhibition, hits mostly inhibitors; actives 2.1% (n = 360,000); AID 504444; also: % is scaled to controls: 0 for no effect and ±100 for the full control effect; nearly all actives have a fitted effect of over 60% in size
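Reporter: ARE-Fluc in A549. Exposure: 18-24 h, 37 °C, 5% CO2, 5% FBS OPTI-MEM. Readouts: fluorescent cytotoxicity (CellTiter-Fluor), then luminescent Nrf2 signal after BugLite.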
PINK1 expr mod = changes PINK1 expression; actives 0.2% (n = 410,000); PINK1 immunofluorescence, high-content cytometry, 24 h; Potency, µM (highest dose often 76.6 µM), for the others: top-dose activation (PINK1 increase), most hits filed as activators; AID 624263; active = well fitted activation curve with a large enough effect; inconclusive = small, poorly fitted or top-dose-only effect; cell line not stated here; also: % of control where 0% means no effect; nearly all actives have a fitted effect of over 65% in size
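Stable cell line, 250 cells/well, 12 h attachment; compounds pinned at 5 concentrations, 24 h; CCCP control. Fixed with nuclear dye, primary antibodies 12 h at 10 degrees C, secondary plus cell stain; laser-scanning cytometer read.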
Nrf2 activator = activates Nrf2 signaling; AREc32 ARE-luciferase reporter (MCF7-derived line), luminescence, 24 h; Potency, µM (series often up to 46.1 µM), without a hit: at the top dose activation, actives largely listed as activators; actives 0.31% (n = 410,000); also: % of control where 0% means no effect; nearly all actives have a fitted effect of over 65% in size
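AREc32 cells carrying an ARE-driven firefly luciferase, 1000 cells/well in OPTI-MEM with 5% FBS, dosed after overnight attachment and incubated 24 hr at 37 deg C. Steady-Glo luminescence read after 30 min at RT.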
A549 viability = counter-screen for Nrf2 inhibitors: cytotoxicity in A549 cells; AID 504648; Potency, µM (titrated, usually from 46 µM), for the others: at the highest dose activity change, negative = cytotoxicity, most hits filed as inhibitors; actives 0.16% (n = 390,000); A549 ARE-Fluc cells, CellTiter-Fluor viability, 18-24 h; also: % is scaled to controls: 0 for no effect and ±100 for the full control effect
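Cytotoxicity counterscreen: CellTiter-Fluor fluorescence was measured in A549 ARE_Fluc cells after 18-24 h of compound exposure in a concentration series. The subsequent BugLite luminescent read reports ARE-luciferase activity.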
Epigenetic reg = epigenetic control regulation, reporter derepression | murine LDR cells, GFP reporter derepression, 30 h | Potency, µM (titrated, usually from 53.9 µM), for inactives: at the top dose GFP activation, actives largely listed as activators | actives 0.2% (n = 280,000) | AID 1865; also: % of control where 0% means no effect; nearly all actives have a fitted effect of over 60% in size
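In this reporter-derepression format, murine cells bearing a silenced integrated CMV-GFP locus incubate with test compound (30 h, 37 C), then are washed and imaged; fluorescent objects of 20–120 um count as induced cells.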
* hit, by the source's call; ? = inconclusive; nt = no result shown; [ ] = dose if it differs, or a comment. Unless noted, calls follow the shape of the dose curve; as a rule, active = well fitted curve in the direction sought with a large enough effect; inconclusive = small, poorly fitted or top-dose-only effect, or another doubt; inactive = no such curve, though single readings can be large; an effect the other way counts as inactive or inconclusive. Potency is read from the fitted curve at half-maximal effect.

SMILES | Nrf2 block | PINK1 expr mod | Nrf2 activator | A549 viability | Epigenetic reg
Cc1nc(C(=O)N(Cc2cc3ccc(F)cc3nc2N2CCC(O)CC2)CC2CCCO2)cs1 (stereo unspecified) | nt | 1% | nt | nt | nt
CC1=NNC(=O)/C1=C\c1cn(-c2ccccc2)nc1-c1ccc(Cl)cc1 | 13µM* | -2% | ? | 21µM* | 0%
Cc1cccnc1-c1cccc2c1OC(CNC(=O)Cc1c(C)noc1C)C2 (stereo unspecified) | nt | 0% | nt | nt | nt
O=C(COc1ccccc1)N1CCN(c2nnc(-c3ccccc3)c3ccccc23)CC1 | 21µM* | 9%[38.3 µM] | 4% | ? | -5%
CCC1CN(CCNC(=O)c2cc(C(C)C)nn2C)Cc2cc(OC)ccc2O1 (stereo unspecified) | nt | 1% | nt | nt | nt
COc1cc(C2=NOC(C(=O)NCc3ccc(F)cc3)C2)cc(OC)c1OC (stereo unspecified) | 19% | 6%[38.3 µM] | -1% | -23% | 0%
CC(=O)Nc1ccc2c(c1)C(=Nc1ccc(C)cc1)c1ccccc1-2 | 9% | 1% | 13µM* | -1% | nt
O/C(=C\c1nc2ccccc2[nH]1)c1cccs1 | ? | 1% | 15% | 0% | nt
CCC(C)(C)c1ccc(OCCCC[n+]2cccc(C)c2C)c(C(C)(C)CC)c1 | 5.8µM* | -2% | -4% | 12µM* | 1%
CCNC(=O)c1cc(NC(=O)COC)cc2nc(-c3ccncc3)n(C)c12 | nt | 0% | nt | nt | nt
CCN(CC)CCNC(=O)c1ccc2c(c1NCCO)C(=O)c1ccccc1C2=O | 3.3µM* | -1% | -3% | ? | -1%
COc1ccc2ccccc2c1CN1CCOc2ccc(CN3CCN(CCO)CC3)cc2C1 | nt | 0% | nt | nt | nt
Cc1ccccc1NC(=O)c1ccc(CNS(=O)(=O)c2ccc3c(c2)C(C)(C)C(=O)N3C)cc1 | -5% | 3% | 0% | 0% | 0%
CC(=O)Oc1ccc2ccccc2c1C(NC(=O)Cc1ccccc1)c1ccc(Cl)cc1 (stereo unspecified) | 21µM* | 14µM* | 2% | ? | -1%
CCn1c(SCC(=O)N2c3ccccc3Sc3ccccc32)nnc1-c1ccco1 | 23µM* | nt | 3% | -10% | 0%
Cc1cc2c(c(-c3cnccn3)c1)OC(CNC(=O)c1cc(Cl)ccc1F)C2 (stereo unspecified) | nt | 1% | nt | nt | nt
NC(=O)c1cc2ccccc2o/c1=N\NC(=O)c1ccccc1O | 8.2µM* | 15% | 0% | -10% | nt
NC1=NC(=Nc2cccc(S(N)(=O)=O)c2)c2ccccc21 | -22% | -1% | 0% | -12% | 0%
COc1cc(N=Nc2cccc(S(N)(=O)=O)c2)c2ccccc2c1N | ? | 0% | ? | -28% | 32µM*
N#Cc1ccc(OCC(O)CN2CCN(CC(O)COc3ccc(C#N)cc3)CC2)cc1 (stereo unspecified) | ? | 1% | 2% | 3% | nt
Cc1cccc(NC(=O)c2nc[nH]c2C(=O)NCCCCCNC(=O)OC(C)(C)C)c1 | 21µM* | 8% | -5% | ? | nt
Cc1nn(C)cc1CN(C)C(=O)c1nn2c(c1Br)NC(c1cccs1)CC2C(F)(F)F (stereo unspecified) | -27% | 0% | 0% | -16% | 1%
CCCN1C(=O)S/C(=C\c2ccc(N3CCOCC3)o2)C1=O | 7% | 9% | ? | ? | 11µM*
Cc1ccccc1Cn1ccn(-c2ccc(F)c(F)c2)c(=O)c1=O | -9% | 1% | 1% | -2% | 0%
CCN(Cc1ccncc1)Cc1ccc2c(c1)CN(C(=O)c1ccc(C)cc1)CCO2 | nt | 0% | nt | nt | nt
SMILES | Nrf2 block | PINK1 expr mod | Nrf2 activator | A549 viability | Epigenetic reg
CN(Cc1ccccc1F)C(=O)c1cccc(NC(=O)CC2SC(N3CCCCC3)=NC2=O)c1 (stereo unspecified) | 18µM* | 6% | 4% | -11% | nt
Cc1ccc(NC(=O)Nc2nnc(-c3ccncc3)s2)cc1C | 10% | 16µM* | 3% | -5% | 2%
COc1ccc(Cl)cc1CN1C(=O)NC2(CCCCCC2)C1=O | ? | -1% | 0% | -1% | nt
Cc1ccc2c(CC(=O)N(Cc3ccc(N(C)C)cc3)Cc3ccco3)coc2c1C | 23µM* | -1% | 4% | -5% | -2%
COc1ccc(NC(=O)Cn2c(=O)oc3cc(S(=O)(=O)NC4CCCC4)ccc32)cc1OC | nt | -1% | 3% | 11% | 1%
O=C(Nc1ccn(Cc2ccccc2F)n1)c1ccc(COc2ccc(Br)cc2)cc1 | 6.5µM* | ? | -1% | ? | 14%
O=C(Nc1ccccc1)c1cc(S(=O)(=O)Nc2cccnc2)ccc1Cl | -10% | 1% | 4% | 0% | nt
COc1ccccc1C(=O)N1CCCC(c2nc(SCCN3CCOCC3)ncc2C)C1 (stereo unspecified) | nt | 0% | nt | nt | nt
C=CCn1c(SCc2csc(C)n2)nc2sc3c(c2c1=O)CCCCC3 | ? | 3% | 0% | nt | 0%
O=C(Cc1ccccc1Nc1c(Cl)cccc1Cl)OCO/N=[N+](\[O-])N1CCCC1 | -4% | nt | nt | -2% | nt
COc1cc(CCC(=O)Nc2ccc(C)c(S(=O)(=O)N(C)C)c2)cc(OC)c1OC | 23µM* | ? | 2% | -14% | 1%
CCOC(=O)c1ccccc1NS(=O)(=O)c1ccccc1 | 23µM* | -3%[38.3 µM] | -1% | ? | 0%
COC(=O)c1sc(N2C(=O)C(O)=C(C(=O)c3ccc(C)o3)C2c2cccs2)nc1C (stereo unspecified) | 21µM* | 1% | 28% | ? | nt
COc1ccc(NC(=O)/C=C/c2cccc(Br)c2)cn1 | 16µM* | 8% | 6% | -17% | nt
Nc1ccc(S(=O)(=O)N2CCc3ccccc32)cc1 | ? | 2% | 0% | -1% | nt
CCN1CCc2c(OCC(=O)N3N=C(c4cccs4)CC3c3ccc(F)cc3)cccc2C1=O (stereo unspecified) | 23µM* | 0% | 1% | -22% | -1%
CC(C)c1ccccc1-n1c(SCC(=O)c2ccc3c(c2)NC(=O)CO3)nc2ccccc2c1=O | 2.9µM* | 6% | -1% | -19% | -1%
CCCCSc1nnc2c(n1)OC(c1ccc(Br)s1)N(C(C)=O)c1ccccc1-2 (stereo unspecified) | -10% | 6% | 13% | ? | 1%
CCn1c(C)nc2cc(C(=O)N/N=C(\C)c3ccc(OC)cc3O)ccc21 | 23µM* | -1% | 0% | -14% | -1%
Nc1nc(Nc2cc(F)cc(F)c2)nc(NC2CCCC2)n1 | -15% | nt | nt | -7% | nt
Cc1ccc(O)c(NC(=O)c2ccc(Br)c(S(=O)(=O)N3CCCCC3)c2)c1 | 5% | 40µM* | 4% | 6% | -3%
COc1ccc(NC(=O)Cn2cc(C(=O)c3ccccc3OC)c(=O)c3ccc(C)nc32)cc1OC | -6% | 2% | 8% | -23% | -2%
CCOc1c(Cl)cc(C(=O)N(Cc2ccc(N(C)C)cc2)Cc2ccco2)cc1Cl | -28% | -1% | 0% | 7% | -2%
O=S(=O)(c1ccc2ncccc2c1)N1CCN(c2nc(-c3cccs3)nc3ccccc23)CC1 | ? | 1% | nt | -14% | nt
